PubChem BioAssay (EPA / NIEHS)
Values joined by “and” are separate entries in the source; they are usually repeats but may differ in a detail not shown here. Equal values may be shown once. More than one record can exist for a structure, and the calls need not agree. Active and inactive are the calls of the source. The calls were made as follows: active = hit-call score of the fitted dose curve at least 0.9, where 1 is the maximum; inactive = score below 0.9.

Each compound was assayed on ABC Transporter (ABCC2), ABCC2 (gene 1244) (assay: LTEA_HepaRG_ABCC2: Life Technologies and Expression Analysis (LTEA) Assay for ABC Transporter (ABCC2) using HepaRG (AID 2283464)). Conditions: mRNA level, 48 h; actives raise or lower the signal.
Method: LTEA_HepaRG is a cell based, multiplexed-readout assay that uses HepaRG, a human liver cell line, with measurements taken at 48 hours after chemical dosing on a 96-well plate.LTEA_HepaRG_ABCC2 is one of 102 assay component(s) measured in the LTEA HepaRG cell culture assay. It is a marker of Steatosis/NR mediated transport.Data from the assay component LTEA_HepaRG_ABCC2 was analyzed into 1 endpoint. This assay endpoint, LTEA_HepaRG_ABCC2, was analyzed with bidirectional fitting relative to DMSO as the negative control and baseline of activity. Using a type of inducible reporter, measures of mRNA induction for gain or loss-of-signal activity can be used to understand regulation of transcription factor activity. To generalize the intended target to other relatable targets, this assay endpoint is annotated to the transporter intended target family, where the subfamily is ABC transporter.
A total of 1060 chemcials from the ToxCast library were tested in eight-point concentration-response experiments. Cell culture and cytotoxicity assays were conducted at Thermo Fisher Scientific's Custom Services facility (Madison, WI). A single lot of human HepaRG cells (Thermo Fisher Scientific, Frederick, MD) was used for the cell culture experiments. 96-well format collagen type I coated plates of human HepaRG cells were prepared using established methods. Briefly, cryopreserved HepaRG cells were thawed, plated at a density of approximately 100,000 cells/well in HepaRG Thaw, Plate, and General Purpose media (HPRG770, Thermo Fisher Scientific), and incubated for 48 hours. 0.5% DMSO was selected as vehicle control to balance the requisite need of DMSO in HepaRG cultures to maintain differentiation (for example, baseline metabolism, proportions of hepatocytes vs. cholangiocytes), while enabling further hepatic receptor pathway activation (for example, PXR and CAR) in response to chemical exposure. 48 hours after plating, the culture medium was replaced with HepaRG Serum-Free Incudtion Media. Cells were exposed to each test chemical in duplicate and maintained in CO2 incubators for another 48 hours. Chemical plates were thawed to room temperature and 200x concentrations of treatment groups were prepared. 8-point conentration-reponse curves were made with the highest exposure at 100 uM, followed by half-log dilutions, all in 0.5% DMSO. Each test plate contained variouse controls, induction positive controls (1mM phenobarbital), cytotoxicity positive controls ([…] aflatoxin B1), vehicle controls (0.5% DMSO), and total lysis controls (0.5% DMSO). Cell morphology images were taken using an Essen IncuCyte FLR automated microscope, with six 96-well plates imaged in about 24 minutes. Images were captured and exported and JPEG files. Spent culture media was transfered to black-well plates for the LDH assay, and remaining media was sorted at -80 C for later use. Cells were treated with RLT buffer and frozen until shipped for gene expression analysis. Total RNA was isolated from the cell suspension in 75 uL of Buffer RLT (Qiagen, Germantown, MD 20874) by Quintiles/Expression Analysis (Durham, NC) using a custom isolation procedure. Total RNA from each plate well was transferred to a preamplification plate. Fluidigm's 96.96 Dynamic ArrayTM (Fluidigm, Amsterdam, the Netherlands) technology was used for gene expression analyses by quantitative reverse transcription polymerase chain reaction (qRT-PCR, performed by Quintiles/Expression Analysis, Durham, NC)89. Standard TaqManTM Assays (Applied Biosystems/ThermoFisher Scientific, Foster City, CA) were used to assess the expression of 93 genes selected based on their selectivity and sensitivity to important hepatic receptors known to be modulated by environmental chemicals; importance in human hepatocyte functionality; and hepatotoxicity. […]

SMILES | outcome | AC50
CNC(=O)/C=C(\C)OP(=O)(OC)OC | inactive | 
N#Cc1c(Cl)c(Cl)c(Cl)c(C#N)c1Cl | inactive | 
O=C(O)CCCOc1ccc(Cl)cc1Cl | inactive | 
CCC(C)Nc1c([N+](=O)[O-])cc(C(C)(C)C)cc1[N+](=O)[O-] (stereo not given) |  | 17.8 µM (active)
OCCOc1ccccc1 | inactive | 
CNC(=O)Oc1ccccc1OC(C)C | inactive | 
COc1nn(CSP(=S)(OC)OC)c(=O)s1 | inactive | 
CCN(CC)C(=O)SCc1ccc(Cl)cc1 | inactive | 
O=C(NC(=O)c1c(F)cccc1F)Nc1ccc(OC(F)(F)C(F)OC(F)(F)F)c(Cl)c1 (stereo not given) | inactive | 
C[C@H]1[C@H](c2ccc(Cl)cc2)SC(=O)N1C(=O)NC1CCCCC1 | inactive | 
COP(=O)(OC)OC=C(Cl)Cl | inactive | 
O=S(=O)(O)C(F)(F)C(F)(F)C(F)(F)C(F)(F)C(F)(F)C(F)(F)C(F)(F)C(F)(F)F | inactive | 14.2 µM (active) and 90.7 µM (active)
CCCN(CCC)c1c([N+](=O)[O-])cc(C(F)(F)F)cc1[N+](=O)[O-] | inactive | 
CCOCN(C(=O)CCl)c1c(C)cccc1CC | inactive | 
CC(C)(C)C(O)/C(=C\c1ccc(Cl)cc1Cl)n1cncn1 (stereo not given) |  | 80.6 µM (active)
Cc1[nH]c(=O)n(C(C)(C)C)c(=O)c1Cl | inactive | 
CCOC1Oc2ccc(OS(C)(=O)=O)cc2C1(C)C (stereo not given) | inactive | 
CC(C)(C)C(O)C(Oc1ccc(Cl)cc1)n1cncn1 (stereo not given) | inactive | 2.47 µM (active)
O=[N+]([O-])c1c(Cl)c(Cl)c(Cl)c(Cl)c1Cl | inactive | 

SMILES | outcome | AC50
COP(=S)(OC)Oc1ccc(SC)c(C)c1 | inactive | 
Oc1ccc(Cl)cc1Cc1ccccc1 | inactive | 
O=C(O)COc1ccc(Cl)cc1Cl | inactive | 
O=C(Nc1ccccc1)Nc1cnns1 |  | 89.5 µM (active)
CCc1ccc(C(=O)NN(C(=O)c2cc(C)cc(C)c2)C(C)(C)C)cc1 | inactive | 
O=C(O)C(F)(F)C(F)(F)C(F)(F)C(F)(F)C(F)(F)C(F)(F)C(F)(F)F | inactive | 
CN1CSC(=S)N(C)C1 | inactive | 
Oc1cc(Cl)ccc1Oc1ccc(Cl)cc1Cl | inactive | 
N#CN | inactive | 
CC[C@H](C)[C@H]1O[C@]2(C=C[C@@H]1C)C[C@@H]1C[C@@H](C/C=C(\C)[C@@H](O[C@H]3C[C@H](OC)[C@@H](O[C@H]4C[C@H](OC)[C@@H](O)[C@H](C)O4)[C@H](C)O3)[C@@H](C)/C=C/C=C3\CO[C@@H]4[C@H](O)C(C)=C[C@@H](C(=O)O1)[C@]34O)O2 (tested in a mixture with another compound) |  | 30.2 µM (active)
C#CCN1C(=O)COc2cc(F)c(N3C(=O)C4=C(CCCC4)C3=O)cc21 |  | 8.81 µM (active)
O=S1OCC2C(CO1)C1(Cl)C(Cl)=C(Cl)C2(Cl)C1(Cl)Cl (stereo not given) | inactive | 
CNC(=O)Oc1cccc(N=CN(C)C)c1 | inactive | 
CC1(C)C(C=C(Cl)Cl)C1C(=O)OC(C#N)c1ccc(F)c(Oc2ccccc2)c1 (stereo not given) |  | 50 µM (active)
O=[N+]([O-])/N=C1\NCCN1Cc1ccc(Cl)nc1 |  | 24.9 µM (active)
CCC(C)(C)C(=O)OC1=C(c2ccc(Cl)cc2Cl)C(=O)OC12CCCCC2 | inactive | 
CC(C)N(C(=O)COc1nnc(C(F)(F)F)s1)c1ccc(F)cc1 | inactive | 
ClC1C(Cl)C(Cl)C(Cl)C(Cl)C1Cl (stereo not given) |  | 3.62 µM (active)
COP(=S)(OC)Oc1ccc([N+](=O)[O-])cc1 | inactive | 
